The nature of assay [1]: inhibitors of TNFa-induced NFkB p65 translocation, primary screen, imaging, HUVEC, MLSMR starter and 10KST1 sets (AID 438;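 active = inhibition above 20% together with a positive visual image hit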;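 note: compound added about 3h40 before a 20 min TNFalpha stimulation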;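 for inhibition: signal is the nuclear over cytoplasmic p65 intensity ratio per well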). The conditions noted are these: HUVEC TNFa-induced p65 nuclear translocation; cell count: measured here: nuclei count (cytotoxicity indicator), at 2.08 µM; inhibition: at 2 µM, stronger effect = higher value, 0% TNFa-plus-vehicle, 100% no-TNFa wells.
A short description of assay [2]: inhibitors of mutant huntingtin aggregation, primary screen, imaging, exon1htt(103Q)mCFP cells, high-content imaging (AID 483;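 active = visual image review flags a hit and inhibition of aggregation exceeds 20%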;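 note: compound exposure lasted 3 days before fixation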;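 for nuclei count: percent of the per-plate median nuclei count of sample wells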). As to conditions: exon1htt(103Q)mCFP cell line, aggregate imaging, at 2 µM; inhibition of aggregation: stronger effect = higher value; nuclei count: measured here: cell count, toxicity.
Assay [3] in a line: inhibitors of E-selectin induction by TNFa, primary screen, imaging, HUVEC, immunofluorescence, MLSMR starter and 10KST1 sets (AID 487).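 For inhibition: signal is fraction of cell area covered by stained E-selectin grains.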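 For nuclei count: 100% = median nuclei count of all wells on the same plate.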 As to conditions: HUVEC TNFalpha-induced E-selectin immunofluorescence imaging, at 2 µM; inhibition: stronger effect = higher value; nuclei count: measured here: cell number, toxicity.
The target in assay [4] is Voltage-gated potassium channel subunit beta-2 (Rattus norvegicus) (UniProt P62483). The experiment in a line: KvBeta enzyme negative modulators, primary screen, biochemical, NADPH fluorescence (AID 622;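 active = fluorescence slope higher than the sample average by over 3 SD, cut at about -0.22 in these data, passing the limit was not always enough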;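 note: slope of raw intensity against log time taken from 70 to 1610 s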). As to conditions: recombinant KvBeta, 4-cyanobenzaldehyde reduction, at 10 µM, stronger effect = higher value.
Assay [5] has the same target. As to the kind of experiment: KvBeta positive modulators, primary screen, biochemical, NADPH fluorescence (AID 623;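 active = NADPH fluorescence slope more negative than the mean of all samples by about 3 SD, 99.7% confidence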;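 note: fluorescence intensity change per second fitted from 20 to 320 s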). As to conditions: Recombinant KvBeta, NADPH fluorescence decrease slope, 10 min; at 10 µM; stronger effect = lower value.
Assay [6] addresses Alpha-2C adrenergic receptor (Homo sapiens) (UniProt P18825). The experiment in a line: modulators of alpha2C/GIRK thallium flux, primary screen, cell-based, HEK293 alpha2C/GIRK1/2 (AID 624;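 active = fluorescence slope after compound addition differing from the mean of all screened samples at 99.7% confidence, in either direction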;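 note: slope of fluorescence ratio to pre-addition baseline per second over 15 to 24 s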). The conditions noted are these: thallium flux BTC fluorescence, at 10 µM, actives lie on both sides.
Assay [7] is described as follows: inhibitors of Sendai virus-induced IRF3 signaling, primary screen, TLR/RLR signaling modifier project, cell-based, Sendai virus stimulus, luciferase, 10K MLSCN set (AID 602276;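 active = inhibition at or above 50% at 10 µM; inactive = inhibition below 50%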;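 note: firefly luciferase from ISG56 promoter only with Renilla not read in this screen; 0% = Sendai virus plus DMSO and 100% = medium plus DMSO without virus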). As to conditions: HEK293 RL24 IRF3 luciferase reporter, at 10 µM, stronger effect = higher value.
The nature of assay [8]: inhibitors of poly I:C-induced TLR3 signaling, primary screen, cell-based, poly I:C stimulus, luciferase, 10K MLSCN set (AID 602277;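 active = inhibition of the reporter signal at or above 50%; inactive = inhibition below 50%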). As to conditions: HEK293-TLR3 RL24 IRF3 luciferase reporter, at 10 µM, stronger effect = higher value.

These results are taken from PubChem BioAssay.

Activity calls are given as the source filed them.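 Rule for the calls, unless noted: active = visually confirmed hit in the image check and inhibition above 20%; inconclusive = visually confirmed hit but inhibition not above 20%; inactive = no visual hit in the image check.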

Chain of Voltage-gated potassium channel subunit beta-2 (Rattus norvegicus) (P62483 whole entry, looked up): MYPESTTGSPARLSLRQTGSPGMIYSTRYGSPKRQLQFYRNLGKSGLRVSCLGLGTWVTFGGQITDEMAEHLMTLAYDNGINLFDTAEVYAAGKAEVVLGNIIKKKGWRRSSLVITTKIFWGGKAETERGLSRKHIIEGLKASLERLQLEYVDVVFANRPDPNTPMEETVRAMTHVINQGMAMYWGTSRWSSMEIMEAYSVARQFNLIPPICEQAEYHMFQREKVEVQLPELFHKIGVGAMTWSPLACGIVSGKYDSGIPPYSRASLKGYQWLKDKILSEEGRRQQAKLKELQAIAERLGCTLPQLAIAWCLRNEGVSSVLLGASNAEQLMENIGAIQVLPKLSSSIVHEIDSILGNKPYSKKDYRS
Chain of Alpha-2C adrenergic receptor (Homo sapiens) (P18825 whole entry, looked up): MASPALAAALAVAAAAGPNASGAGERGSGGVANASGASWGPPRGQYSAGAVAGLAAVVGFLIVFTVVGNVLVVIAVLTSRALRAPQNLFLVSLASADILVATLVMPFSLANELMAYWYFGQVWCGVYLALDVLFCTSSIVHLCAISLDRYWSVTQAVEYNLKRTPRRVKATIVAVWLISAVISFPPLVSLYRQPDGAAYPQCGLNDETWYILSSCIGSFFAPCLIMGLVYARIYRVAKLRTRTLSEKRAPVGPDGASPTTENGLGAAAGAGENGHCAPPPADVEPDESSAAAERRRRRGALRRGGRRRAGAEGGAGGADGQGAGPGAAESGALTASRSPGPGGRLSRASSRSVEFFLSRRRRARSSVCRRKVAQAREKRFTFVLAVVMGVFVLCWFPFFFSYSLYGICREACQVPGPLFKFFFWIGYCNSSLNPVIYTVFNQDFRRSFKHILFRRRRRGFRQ

Take `O=C(Nc1ccc2c(c1)OCO2)c1cccc(Cl)c1`: in assay [1], the cell count was 407. In addition, the inhibition (as a rule, the drop in the measured response relative to a control, in per cent) in assay [1] is 1.4% (inactive); in assay [3], -22.5% (inactive); in assay [7] it was -28.3% (inactive); in assay [8], -70.9% (inactive). The inhibition of aggregation in assay [2] was -14.3% (inactive). The nuclei count in assay [2] was 107%; in assay [3], 114%. Moreover, the fluorescence slope in assay [4] was -0.398 (inactive). Moreover, the NADPH fluorescence slope in assay [5] is -4.1e-06 (inactive). Also, in assay [6], the slope is 0.0047 (inactive).

Turning to `COc1ccc(C(O)Cn2c(=N)n(CCCN(C)C)c3ccccc32)cc1` (centres undefined), in assay [1], the cell count amounted to 569. Moreover, the inhibition is -12.9% (inactive) in assay [1], -30.3% (inactive) in assay [3], -10.7% (inactive) in assay [7] and -0.929% (inactive) in assay [8]. In addition, in assay [2], the inhibition of aggregation was -27.4% (inactive). Moreover, the nuclei count in assay [2] was 85.7%; in assay [3], 112%. For the same molecule, the fluorescence slope in assay [4] is -0.587 (inactive). The NADPH fluorescence slope in assay [5] is 2.2e-05 (inactive). For the same molecule, the slope in assay [6] is 0.00727 (inactive).

Take `O=C(CCN1C(=O)c2ccccc2C1=O)Nc1ccc(F)cc1`: the cell count in assay [1] amounted to 442. Besides, the inhibition is 4.9% (inactive) in assay [1], 14.4% (inactive) in assay [3], 9.91% (inactive) in assay [7] and 13.8% (inactive) in assay [8]. Further, the inhibition of aggregation in assay [2] is -0.3% (inactive). Moreover, the nuclei count was 117% in assay [2] and 109% in assay [3]. Also, in assay [4], the fluorescence slope is -0.375 (inactive). Further, the NADPH fluorescence slope in assay [5] was 4.4e-06 (inactive). The slope in assay [6] was 0.00394 (inactive).

On to `O=C(CSc1nnc(SCc2ccc(Cl)cc2)s1)N1CCN(C(=O)c2ccco2)CC1`, for which the cell count in assay [1] worked out at 236. Further, the inhibition in assay [1] is 42.2% (active); in assay [3], -194% (inactive); in assay [7], -1.92% (inactive); in assay [8] it was -7.44% (inactive). For the same molecule, the inhibition of aggregation in assay [2] is -21.7% (inactive). The nuclei count stood at 116% in assay [2] and 152% in assay [3]. In assay [4], the fluorescence slope was -0.519 (inactive). For the same molecule, the NADPH fluorescence slope in assay [5] is -0.000144 (inactive). In addition, the slope in assay [6] is 0.00593 (inactive).

For the molecule `O=C1CN(C(=O)COC(=O)C23CC4CC(CC(O)(C4)C2)C3)c2ccccc2N1`, the cell count in assay [1] was determined as 649. For the same molecule, the inhibition was 1.4% (inactive) in assay [1], -44.5% (inactive) in assay [3], 8.83% (inactive) in assay [7] and 27.8% (inactive) in assay [8]. Further, the inhibition of aggregation in assay [2] was 8% (inactive). Further, the nuclei count in assay [2] was determined as 106%; in assay [3] it was 102%. In addition, in assay [4], the fluorescence slope was -0.597 (inactive). Further, the NADPH fluorescence slope in assay [5] is -3.1e-05 (inactive). The slope in assay [6] is 0.00543 (inactive).

As for `Cc1ccccc1-c1nc(CS(=O)(=O)CC(=O)NCc2ccccc2)c(C)o1`, in assay [1], the cell count was 642. Besides, the inhibition was 2.8% (inactive) in assay [1], 16.5% (inactive) in assay [3], 9.9% (inactive) in assay [7] and 24.3% (inactive) in assay [8]. The inhibition of aggregation in assay [2] was -36.7% (inactive). For the same molecule, the nuclei count in assay [2] turned out to be 75.5%; in assay [3], 106%. Also, the fluorescence slope in assay [4] was -0.532 (inactive). The NADPH fluorescence slope in assay [5] was -2.1e-05 (inactive). Moreover, the slope in assay [6] is 0.00661 (inactive).

`Clc1c(CSc2nc3ccccc3o2)nc2sccn12`: the cell count in assay [1] was 651. For the same molecule, the inhibition is 7.3% (inactive) in assay [1], -149% (inactive) in assay [3], -56.6% (inactive) in assay [7] and -207% (inactive) in assay [8]. In addition, in assay [2], the inhibition of aggregation is 7.5% (inactive). Further, the nuclei count was determined as 99.8% in assay [2] and 89.3% in assay [3]. The fluorescence slope in assay [4] is -0.507 (inactive). Also, the NADPH fluorescence slope in assay [5] was -4.4e-05 (inactive). Besides, the slope in assay [6] was 0.00562 (inactive).

On to `COC(=O)c1ccc(Oc2nc(NC(C)C)nc(N(C)C)n2)cc1`, for which the cell count in assay [1] amounted to 632. For the same molecule, the inhibition in assay [1] is 28.3% (inactive); in assay [3], -112% (inactive); in assay [7], -2.9% (inactive); in assay [8], 15.7% (inactive). Also, the inhibition of aggregation in assay [2] was -21.7% (inactive). Besides, the nuclei count was found to be 94.4% in assay [2] and 106% in assay [3]. In addition, the fluorescence slope in assay [4] was -0.468 (inactive). Also, the NADPH fluorescence slope in assay [5] is 2.5e-05 (inactive). Also, the slope in assay [6] was 0.00595 (inactive).

Take `O=C(OC1CCOC1=O)c1ccc2ccccc2n1` (centres undefined): the cell count in assay [1] turned out to be 633. In addition, the inhibition in assay [1] was 4.2% (inactive); in assay [3], 38.1% (inactive); in assay [7], 20.6% (inactive); in assay [8] it was 29.1% (inactive). In addition, the inhibition of aggregation in assay [2] was -0.9% (inactive). The nuclei count in assay [2] amounted to 100%; in assay [3] it was 76%. In addition, the fluorescence slope in assay [4] is -0.324 (inactive). Further, the NADPH fluorescence slope in assay [5] is 2.9e-05 (inactive). Besides, the slope in assay [6] was 0.00579 (inactive).

`O=C1NC(c2ccccc2)(C(F)(F)F)SC2=CCCCCN12` (centres undefined): in assay [1], the cell count was determined as 415. Also, the inhibition in assay [1] was 12.1% (inactive); in assay [3] it was -14% (inactive); in assay [7] it was -3.83% (inactive); in assay [8] it was 7.38% (inactive). Besides, the inhibition of aggregation in assay [2] was 2% (inactive). For the same molecule, the nuclei count in assay [2] amounted to 98.6%; in assay [3], 111%. In addition, in assay [4], the fluorescence slope was -0.545 (inactive). For the same molecule, the NADPH fluorescence slope in assay [5] was 5e-05 (inactive). The slope in assay [6] is 0.00583 (inactive).

Consider `CCOC(=O)c1sc2nc(NC(=O)COc3ccccc3)sc2c1C`, for which the cell count in assay [1] is 715. The inhibition in assay [1] was -6.9% (inactive); in assay [3], -12.6% (inactive); in assay [7] it was -24% (inactive); in assay [8], -40.4% (inactive). Further, the inhibition of aggregation in assay [2] is 9.3% (inactive). Moreover, the figures for the nuclei count in assay [2] and in assay [3] were 106% and 105%, respectively. Moreover, the fluorescence slope in assay [4] is -0.591 (inactive). Besides, the NADPH fluorescence slope in assay [5] is -1.3e-05 (inactive). In assay [6], the slope was 0.00688 (inactive).

As for `CCOC(=O)c1c(N)nn(C(=O)C(C)C)c1-c1ccccc1`, in assay [1], the cell count stood at 690. For the same molecule, the inhibition was -2.1% (inactive) in assay [1], 4.3% (inactive) in assay [3], -23.8% (inactive) in assay [7] and -5.01% (inactive) in assay [8]. The inhibition of aggregation in assay [2] was -5.4% (inactive). Moreover, the values for the nuclei count in assay [2] and in assay [3] were 112% and 109%, respectively. For the same molecule, the fluorescence slope in assay [4] was -0.529 (inactive). The NADPH fluorescence slope in assay [5] was -1.3e-05 (inactive). In assay [6], the slope is 0.00581 (inactive).

Consider `COc1ccc(CCN2C(=O)CC(N3CCOCC3)C2=O)cc1` (centres undefined), for which the cell count in assay [1] amounted to 665. Besides, the inhibition is -1.8% (inactive) in assay [1], -57% (inactive) in assay [3], 4.57% (inactive) in assay [7] and -0.756% (inactive) in assay [8]. Besides, in assay [2], the inhibition of aggregation was -7.6% (inactive). In addition, the nuclei count in assay [2] is 100%; in assay [3], 102%. For the same molecule, in assay [4], the fluorescence slope was -0.496 (inactive). Moreover, in assay [5], the NADPH fluorescence slope is -6.6e-05 (inactive). Moreover, the slope in assay [6] was 0.00402 (inactive).

As for `O=C(c1ccccc1)N1CCN(CC2CC=CCC2)CC1` (centres undefined), in assay [1], the cell count is 391. The inhibition in assay [1] was -9.9% (inactive); in assay [3] it was -93.3% (inactive); in assay [7], 6.11% (inactive); in assay [8], 19.5% (inactive). In assay [2], the inhibition of aggregation was 21.1% (inactive). Also, the nuclei count is 91% in assay [2] and 69.8% in assay [3]. Also, the fluorescence slope in assay [4] is -0.304 (inactive). Moreover, the NADPH fluorescence slope in assay [5] was 2.3e-05 (inactive). In addition, the slope in assay [6] is 0.00325 (inactive).
